# Results reported in PubChem BioAssay (NCI).
# About 83,000 compounds went through this panel and 20% of them were active in at least one assay; those are over-represented in the sample as a whole.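 Testing used 96-well plates and a 48-hour single-concentration exposure. Example: -40 means 40% of the starting cells died.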 Calls of active or inactive are those of the source. Rule for the calls: active = growth percent below 10; inactive = the rest.
# Test system: SR leukemia
# Test: NCI-60 one-dose screen, 48 h (100 = growth as untreated, 0 = no growth, -100 = all killed)
# Settings: 10 µM unless noted
row,SMILES,growth
1,CC(C)(C)CC(C)(C)c1ccc(OCCOCC[N+](C)(C)CC(=O)[O-])cc1,94.8% (inactive)
2,COc1ccc(C2(Cl)c3ccccc3N(c3ccccc3)c3ccccc32)cc1,3.25% (active)
3,CCCCC(=O)OC1CCCCC1C (stereo not drawn),95% (inactive)
4,O=P(O)(c1ccccc1)c1ccccc1I,88.8% (inactive)
5,OCC(CO)(CCl)CCl,95.6% (inactive)
6,C#CCC(C)(O)/C=C/C1=C(C)CCCC1(C)C (stereo not drawn),107% (inactive)
7,CC(=O)OC(C)COc1ccc(-c2ccccc2)cc1 (stereo not drawn),97.1% (inactive)
8,Cc1oc(-c2ccccc2Cl)cc1C(=O)Nc1ccc(S(N)(=O)=O)cc1,101% (inactive)
9,CCC(CC)C(=O)OC(C)COc1ccc(C(C)(C)C)cc1 (stereo not drawn),98.2% (inactive)
10,CCCCC/C(=C\c1ccccc1)C1OC(C)C(C)O1 (stereo not drawn),99.4% (inactive)
11,O=C1C=C(C(O)c2ccc(O)cc2)C(=O)c2ccccc21 (stereo not drawn),87.7% (inactive)
12,N#C/C(=C\c1ccc(-c2ccc(F)cc2)o1)c1nc(-c2ccco2)cs1,86.3% (inactive)
13,Cc1ccc(-c2ccc(/C=C(\C#N)c3nc(-c4ccco4)cs3)o2)cc1,89.8% (inactive)
14,N#CC1=C(N)Oc2c(c(N)nn2-c2ccccc2)C1c1ccc(Cl)cc1 (stereo not drawn),95.8% (inactive)
15,CC(c1ccccc1)N1C(=O)C(C2SC(=S)N(C(C)c3ccccc3)C2=O)SC1=S (stereo not drawn),41.4% (inactive)
16,Cn1c(=O)c2c(nc(N3CCCC3)n2C)n(C)c1=O,100% (inactive)
17,Cn1cccc1/C=C1/SC(=S)N(CCc2ccc(O)cc2)C1=O,24.1% (inactive)
18,CN(C)CCCCC(C(=O)CBr)(c1ccccc1)c1ccccc1,8.41% (active)
19,O=C(/C=C/c1ccc2ccccc2c1)Nc1ncc(Cc2ccccc2)s1,16.9% (inactive)
20,CCCCCCCN(CCCCCCC)C(=N)c1ccnc2ccccc12,-44.5% (active)

# Test system: RPMI-8226 leukemia
# Test: as above
# Settings: 10 µM unless noted
row,SMILES,growth
1,CN(CSc1ccc(Cl)cc1)c1ccc(CSc2ccc(Cl)cc2)cc1,18% (inactive)
2,O=c1[nH]c(=S)[nH]c2nc[nH]c12,99.2% (inactive)
3,O=c1[nH]ncc(Br)c1Br,23.9% (inactive)
4,Cc1ccc2[nH]cc(-c3nc(-c4cn(C)c5ncccc45)cs3)c2c1,62.7% (inactive)
5,Fc1ccc2[nH]cc(-c3nc(-c4c[nH]c5ncccc45)cs3)c2c1,31.5% (inactive)
6,O=C1C(Cl)=C(Nc2ccc(S(=O)(=O)c3ccc(NC4=C(Cl)C(=O)c5ccccc5C4=O)cc3)cc2)C(=O)c2ccccc21,5.2% (active)
7,N=C(N)c1ccc(S(N)(=O)=O)cc1,128% (inactive)
8,Cn1cc(-c2nc(-c3c[nH]c4ncccc34)cs2)c2cc(Cl)ccc21,34.2% (inactive)
9,O=C(O)/C(=C/c1ccc(O)cc1)c1ccccc1,95.5% (inactive)
10,Cc1ccc2c(c1)c(-c1nc(-c3c[nH]c4ncccc34)cs1)cn2C,72.7% (inactive)
11,CCCC1CCCCN1C(=O)OCC(C)C (stereo not drawn),108% (inactive)
12,COc1ccc(OCC(CO)N2CCN(c3ccccc3)CC2)cc1 (stereo not drawn),131% (inactive)
13,c1ccc2c(-c3nc(-c4c[nH]c5ncccc45)cs3)c[nH]c2c1,76.7% (inactive)
14,OCC1OC(n2cnc3c(Cl)ncnc32)CC1O (stereo not drawn),98.3% (inactive)
15,Cn1cc(-c2nc(-c3c[nH]c4ncccc34)cs2)c2cc(Br)ccc21,72.6% (inactive)
16,CCSc1ncnc2c1ncn2C1OC(CO)C(O)C1O (stereo not drawn),38.5% (inactive)
17,CCCCCC1CCCCN1C(=O)OCC (stereo not drawn),103% (inactive)
18,COc1ccc2c(c1)c(-c1nc(-c3c[nH]c4ncccc34)cs1)cn2C,44.3% (inactive)
19,Cn1cc(-c2csc(-c3cn(C(=O)OC(C)(C)C)c4ccccc34)n2)c2cccnc21,75.3% (inactive)

# Test system: OVCAR-8 ovarian
# Test: as above
# Settings: 10 µM unless noted
row,SMILES,growth
1,CC(C)(C)CC(C)(C)c1ccc(OCCOCC[N+](C)(C)CC(=O)[O-])cc1,105% (inactive)
2,CN(CSc1ccc(Cl)cc1)c1ccc(CSc2ccc(Cl)cc2)cc1,93.3% (inactive)
3,COc1ccc(C2(Cl)c3ccccc3N(c3ccccc3)c3ccccc32)cc1,6.73% (active)
4,CCCCC(=O)OC1CCCCC1C (stereo not drawn),87% (inactive)
5,O=P(O)(c1ccccc1)c1ccccc1I,98.2% (inactive)
6,O=c1[nH]c(=S)[nH]c2nc[nH]c12,95.2% (inactive)
7,OCC(CO)(CCl)CCl,101% (inactive)
8,C#CCC(C)(O)/C=C/C1=C(C)CCCC1(C)C (stereo not drawn),101% (inactive)
9,O=c1[nH]ncc(Br)c1Br,7.24% (active)
10,Cc1ccc2[nH]cc(-c3nc(-c4cn(C)c5ncccc45)cs3)c2c1,85.8% (inactive)
11,CC(=O)OC(C)COc1ccc(-c2ccccc2)cc1 (stereo not drawn),95.9% (inactive)
12,Fc1ccc2[nH]cc(-c3nc(-c4c[nH]c5ncccc45)cs3)c2c1,36.6% (inactive)
13,O=C1C(Cl)=C(Nc2ccc(S(=O)(=O)c3ccc(NC4=C(Cl)C(=O)c5ccccc5C4=O)cc3)cc2)C(=O)c2ccccc21,-61.8% (active)
14,Cc1oc(-c2ccccc2Cl)cc1C(=O)Nc1ccc(S(N)(=O)=O)cc1,98.1% (inactive)
15,CCC(CC)C(=O)OC(C)COc1ccc(C(C)(C)C)cc1 (stereo not drawn),86.2% (inactive)
16,CCCCC/C(=C\c1ccccc1)C1OC(C)C(C)O1 (stereo not drawn),96.3% (inactive)
17,N=C(N)c1ccc(S(N)(=O)=O)cc1,100% (inactive)
18,O=C1C=C(C(O)c2ccc(O)cc2)C(=O)c2ccccc21 (stereo not drawn),104% (inactive)
19,N#C/C(=C\c1ccc(-c2ccc(F)cc2)o1)c1nc(-c2ccco2)cs1,102% (inactive)
20,Cc1ccc(-c2ccc(/C=C(\C#N)c3nc(-c4ccco4)cs3)o2)cc1,99.8% (inactive)

row,SMILES,growth
1,Cn1cc(-c2nc(-c3c[nH]c4ncccc34)cs2)c2cc(Cl)ccc21,63.2% (inactive)
2,O=C(O)/C(=C/c1ccc(O)cc1)c1ccccc1,95.7% (inactive)
3,Cc1ccc2c(c1)c(-c1nc(-c3c[nH]c4ncccc34)cs1)cn2C,104% (inactive)
4,CCCC1CCCCN1C(=O)OCC(C)C (stereo not drawn),105% (inactive)
5,COc1ccc(OCC(CO)N2CCN(c3ccccc3)CC2)cc1 (stereo not drawn),93.6% (inactive)
6,N#CC1=C(N)Oc2c(c(N)nn2-c2ccccc2)C1c1ccc(Cl)cc1 (stereo not drawn),95.4% (inactive)
7,c1ccc2c(-c3nc(-c4c[nH]c5ncccc45)cs3)c[nH]c2c1,98.4% (inactive)
8,OCC1OC(n2cnc3c(Cl)ncnc32)CC1O (stereo not drawn),104% (inactive)
9,Cn1cc(-c2nc(-c3c[nH]c4ncccc34)cs2)c2cc(Br)ccc21,104% (inactive)
10,CC(c1ccccc1)N1C(=O)C(C2SC(=S)N(C(C)c3ccccc3)C2=O)SC1=S (stereo not drawn),96.6% (inactive)
11,Cn1c(=O)c2c(nc(N3CCCC3)n2C)n(C)c1=O,100% (inactive)
12,Cn1cccc1/C=C1/SC(=S)N(CCc2ccc(O)cc2)C1=O,67.1% (inactive)
13,CCSc1ncnc2c1ncn2C1OC(CO)C(O)C1O (stereo not drawn),29.5% (inactive)
14,CN(C)CCCCC(C(=O)CBr)(c1ccccc1)c1ccccc1,25.8% (inactive)
15,CCCCCC1CCCCN1C(=O)OCC (stereo not drawn),107% (inactive)
16,O=C(/C=C/c1ccc2ccccc2c1)Nc1ncc(Cc2ccccc2)s1,59.8% (inactive)
17,COc1ccc2c(c1)c(-c1nc(-c3c[nH]c4ncccc34)cs1)cn2C,80.8% (inactive)
18,Cn1cc(-c2csc(-c3cn(C(=O)OC(C)(C)C)c4ccccc34)n2)c2cccnc21,76.3% (inactive)
19,CCCCCCCN(CCCCCCC)C(=N)c1ccnc2ccccc12,-40.8% (active)
